Bioassay records (PubChem)
BJeLR lethal: MLPCN primary cell-based screen for lethality selective to Ras in HRASV12 cells; BJeLR (HRASV12) viability, CellTiter-Glo ATP luminescence, 48 h; 300,000 compounds, 0.17% hits; AID 1554, 2009; inhibition, % (concentration not given with the values); in the data active = inhibition above about 50%; inconclusive = no clear call, values can overlap the other calls
CCHF vOTU inh: CCHFV vOTU protease inhibitors, primary screen, biochemical, Pep-AMC substrate, fluorescence; 370,000 compounds, 0.55% hits; inhibition, % at 11.5 µM; in the data active = inhibition above about 30%; note: 0% = vehicle wells with enzyme and 100% = no enzyme wells
Yp Topo-I inh: Yersinia pestis topoisomerase I inhibitors, primary screen, biochemical, cleavage product accumulation, plate reader, single point; activity, % at 10 µM; 360,000 compounds, 0.064% hits; Y. pestis Topo-I cleavage product accumulation; in the data active = activity above about 50%, passing the limit was not always enough; inconclusive = no clear call, values can overlap the other calls
RecA splice inh: Mtb RecA intein splicing inhibitors, primary screen, biochemical, fluorescence, HTS | inhibition, % (concentration not given with the values) | AID 2221, 2009 | 290,000 compounds, 0.75% hits | Protein RecA (Mycobacterium tuberculosis (strain ATCC 25618 / H37Rv)), P9WHJ3 | cell-free RecA intein splicing; in the data active = inhibition above about 30%; inconclusive = no clear call, values can overlap the other calls;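 note: 0% = vehicle wells and 100% = reference inhibitor control wells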
Target sequence (P9WHJ3 whole entry, looked up, canonical isoform): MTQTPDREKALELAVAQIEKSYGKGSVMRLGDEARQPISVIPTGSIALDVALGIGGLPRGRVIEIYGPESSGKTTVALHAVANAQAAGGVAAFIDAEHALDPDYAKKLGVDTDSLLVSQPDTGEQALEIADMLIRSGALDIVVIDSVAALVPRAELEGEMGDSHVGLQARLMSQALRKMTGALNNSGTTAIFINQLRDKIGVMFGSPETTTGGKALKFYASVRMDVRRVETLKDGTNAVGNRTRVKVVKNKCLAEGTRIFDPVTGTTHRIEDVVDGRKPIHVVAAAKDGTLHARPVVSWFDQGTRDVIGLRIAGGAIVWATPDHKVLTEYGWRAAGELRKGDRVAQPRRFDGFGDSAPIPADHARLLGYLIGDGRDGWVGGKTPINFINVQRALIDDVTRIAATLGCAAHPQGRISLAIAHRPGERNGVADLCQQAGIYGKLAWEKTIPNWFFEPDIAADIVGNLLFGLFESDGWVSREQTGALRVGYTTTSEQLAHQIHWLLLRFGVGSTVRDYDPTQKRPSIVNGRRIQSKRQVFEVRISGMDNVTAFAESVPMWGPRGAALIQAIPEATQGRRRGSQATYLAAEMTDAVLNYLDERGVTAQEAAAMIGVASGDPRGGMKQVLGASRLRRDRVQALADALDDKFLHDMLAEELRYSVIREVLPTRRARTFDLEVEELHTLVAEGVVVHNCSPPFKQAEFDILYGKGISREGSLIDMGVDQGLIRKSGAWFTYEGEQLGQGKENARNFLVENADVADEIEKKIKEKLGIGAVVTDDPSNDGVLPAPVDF
Mtb betalactam: beta-lactam sensitization of Mtb H37Rv, H37Rv. 330,000 compounds, 0.27% hits. M. tuberculosis H37Rv growth with meropenem, percent inhibition. AID 434955, 2010. inhibition, % at 25 µM; call rule not given here;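 note: growth measured after seven days incubation then overnight dye step; 0% = bacteria only wells and 100% = bacteria with antibiotic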
Mtb BioA inh: M. tuberculosis BioA enzyme inhibitors, primary screen, biochemical, plate reader, single point, HTS. 7,8-diaminopelargonic acid synthase BioA (Mycobacterium tuberculosis). purified M. tuberculosis BioA enzyme. inhibition, % at 9.99 µM. 360,000 compounds, 0.096% hits; in the data active = inhibition above about 40%; inconclusive = no clear call, values can overlap the other calls
An asterisk follows results filed as active; ? = inconclusive; . = no result shown. An excerpt weighted towards active compounds, which were near 1.1% of everything screened.

SMILES	BJeLR lethal	CCHF vOTU inh	Yp Topo-I inh	RecA splice inh	Mtb betalactam	Mtb BioA inh
O=C(Oc1ccc2ccccc2c1)c1ccco1	-11	-8	13	35*	95	.
O=C(C[C@H]1CC[C@H]2[C@@H](COC[C@@H](O)CN2S(=O)(=O)c2ccc(F)cc2)O1)N1CCc2ccccc2C1	.	.	.	.	.	0
CCN(CC)c1cc(Cl)c2nonc2c1N	-7	-1	3	3	0	1
O=[N+]([O-])c1ccc(O)c(-c2cc(C(F)(F)F)nc(-c3ccccc3)n2)c1	68*	2	1	8	99	4
Cc1noc(C)c1NC(=O)NCC[C@H]1CC[C@@H](NC(=O)Cc2cccnc2)[C@H](CO)O1	.	.	.	.	.	1
CCOC(=O)C1=C(Cc2ccc(F)cc2)C(=O)c2ccccc2C1=O	-12	71*	20	8	23	.
Cc1ccc2c(c1)/C(=N/OS(=O)(=O)c1ccccc1)CCS2	0	11	0	3	2	2
O=S(=O)(O)c1cc(O)c2c(O)c(N=Nc3cc(Cl)ccc3O)c(S(=O)(=O)O)cc2c1	21	.	65*	1	11	5
COc1ccccc1C(=O)Nc1nc2ccccc2s1	46	15	3	-6	6	-1
CO[C@H]1CN(C)C(=O)c2cccc(C#N)c2OC[C@@H]2O[C@H](CC[C@H]2OC)CCN(C)C(=O)[C@@H]1C	.	.	.	.	.	-1
COc1ccc(NC(=O)CN(C)C(=O)/C=C/c2ccc(S(=O)(=O)N3CCCCCC3)cc2)cc1	-7	6	77*	-1	-19	-1
O=C1N(c2ccccc2)C[C@@H]2C[C@@H](c3cc4ccccc4o3)N3CCC[C@@]123	51*	-15	8	4	.	.
O=C(c1ccc2c3n(nc2c1)-c1ccccc1CO3)N1CCOCC1	57*	.	4	-1	2	0
Cc1ccc(C2C(C#N)=C(N)Oc3nc(-c4ccccc4)[nH]c32)o1 (stereo unspecified)	-12	8	-9	89*	2	-2
COc1ccc(O)c(/C=N/NC(=O)c2cccc(N3CCCC3=O)c2)c1	5	-14	4	-10	3	0
Cc1cc(Sc2nnc(/N=C/N(C)C)s2)c2ccccc2n1	-20	-1	2	36*	90	1
CCN(CC)c1ccc(S(=O)(=O)N2CCOCC2)cc1NC(=O)CSc1nncs1	3	.	7	-7	-8	1
CC1=CC(=O)C=C(C)C1=NOS(=O)(=O)c1ccccc1	82*	3	-9	-1	.	-1
C=CCOC(=O)c1[nH]c2c(c1C)C(=O)CC(c1ccco1)C2 (stereo unspecified)	37	.	.	4	-9	.
O=[N+]([O-])CC(=Nc1ccc(Cl)cc1)N/N=C\c1oc(O)c2ccccc12	-4	33*	-4	8	24	-1
CC1Nc2ncnc(N3CCc4ccccc4C3)c2N(Cc2ccc(Cl)cc2)C1=O (stereo unspecified)	9	.	10	32*	0	-1
O=C1CS/C(=C\[N+](=O)[O-])N1c1ccc(OC(F)(F)F)cc1	-3	8	-18	36*	-17	1
C#CCSc1nnc(-c2c[nH]c3ccccc23)n1C	-2	-1	-5	0	-5	-4
Cc1ccc(/C=N/Nc2ccc(C(=O)O)cc2)o1	0	11	-1	-4	4	.
COC1=C/C(=C/c2c(N)n3nc(CC(=O)N4CCCC4)sc3nc2=O)C=CC1=O	6	22	0	-4	-6	-3
SMILES	BJeLR lethal	CCHF vOTU inh	Yp Topo-I inh	RecA splice inh	Mtb betalactam	Mtb BioA inh
Cc1ccc(C)c(-n2nnnc2Sc2nnnn2-c2ccccc2)c1	2	5	5	71*	29	0
CN1c2ccccc2C(C)(C)C12C=Cc1cc(O)ccc1O2 (stereo unspecified)	-1	8	1	6	2	-1
COc1ccccc1/C=N/Nc1cc(N(C)C)nc(N(C)C)n1	0	13	0	44*	8	.
COc1ccc(C(=O)Nc2nc3ccccc3s2)c(OC)c1	53*	2	1	2	.	0
Cc1cccc(CSC(Nc2ccc(F)cc2)=C(C#N)C#N)c1	19	-11	0	53*	-3	.
CCOc1ccc(NC(=O)n2ncc3c(C)cccc32)cc1	10	7	-3	0	77	-2
O=C(Nc1ncc([N+](=O)[O-])s1)c1ccc2c(c1)OCO2	34	7	-2	31*	13	2
Cc1noc(C)c1NC(=O)N(C)C[C@H]1OCc2ccccc2-c2c(n(C)c3ccccc23)C(=O)N([C@H](C)CO)C[C@H]1C	.	.	.	.	.	2
C[C@@H]1CN([C@@H](C)CO)C(=O)c2cc(C#Cc3cccnc3)cnc2O[C@@H]1CN(C)C(=O)CN(C)C	.	.	.	.	.	0
CC1=CC(=O)C(C(C)C)=C/C1=N/OS(=O)(=O)c1ccccc1	116*	-5	2	10	100	-1
O=C(O)c1cccc(N/N=C(\N=Nc2ccccc2)c2ccccc2)c1	15	4	-8	41*	88	0
O=C(CCl)Nc1c2c(nn1-c1ccccc1)CSC2	7	6	2	35*	99	-1
CCc1[nH]nc2c1C(Cc1ccccc1)C(C#N)=C(N)O2 (stereo unspecified)	-6	6	-9	59*	2	1
CC(=O)c1ccc(OCc2c(-c3ccccc3)nnn2CC(=O)NS(=O)(=O)c2ccc(C)cc2)cc1	.	6	7	.	.	3
COc1cc(C(=O)NS(=O)(=O)c2ccccc2C)ccc1Cc1cn(C)c2ccc(NC(=O)OC3CCCC3)cc12	8	.	.	38*	4	.
C/C(CC(=O)NCc1ccco1)=N\NC(=O)c1ccc([N+](=O)[O-])cc1Cl	-15	13	-6	69*	-10	0
CCC(C)N(C(=O)Cn1nc(Cc2ccncc2)c2ccccc2c1=O)C(C)CC (stereo unspecified)	.	0	.	.	.	.
